Assay results as given in PubChem BioAssay AID623911 (Vanderbilt High Throughput Screening Facility, 2012).
Among all 2,100 compounds or so, about 770 (37%) were called active. The list shows a part of the results. A number with no mark means an inactive call.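 Rule for the calls: active = by-eye trace score of 1 for enhancers or -1 for inhibitors, so actives lie on both sides (some results past the limit were not filed as active); inactive = score 0, or 3 fluorescent, or 4 baseline rise.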

What follows are compounds tested against G protein-activated inward rectifier potassium channel 2 (Homo sapiens) + G protein-activated inward rectifier potassium channel 1 (Homo sapiens) (UniProt P48051+P48549) (assay: GIRK1/2 thallium flux modulators, retest, confirmation, cell-based, HEK293 rmGlu8/hGIRK1/2, FluoZin-2 (AID 623911)). Details: HEK293 rmGlu8/hGIRK1/2, thallium flux FluoZin-2; actives lie on both sides; glutamate co-added at its EC20 level.
G protein-activated inward rectifier potassium channel 2 (Homo sapiens) + G protein-activated inward rectifier potassium channel 1 (Homo sapiens), sequence (P48051 whole entry, looked up): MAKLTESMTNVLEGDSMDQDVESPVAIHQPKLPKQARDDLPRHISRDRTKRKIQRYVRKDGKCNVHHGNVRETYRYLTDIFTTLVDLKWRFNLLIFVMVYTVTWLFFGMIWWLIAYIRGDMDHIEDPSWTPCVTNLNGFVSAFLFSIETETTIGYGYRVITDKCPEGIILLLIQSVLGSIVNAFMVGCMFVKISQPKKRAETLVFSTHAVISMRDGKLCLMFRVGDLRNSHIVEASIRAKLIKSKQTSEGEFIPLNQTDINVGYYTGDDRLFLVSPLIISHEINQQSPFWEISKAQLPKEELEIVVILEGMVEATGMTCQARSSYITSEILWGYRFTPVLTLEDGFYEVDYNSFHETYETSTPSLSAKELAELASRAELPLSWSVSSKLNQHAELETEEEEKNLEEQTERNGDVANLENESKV
G protein-activated inward rectifier potassium channel 2 (Homo sapiens) + G protein-activated inward rectifier potassium channel 1 (Homo sapiens), sequence (P48549 whole entry, looked up): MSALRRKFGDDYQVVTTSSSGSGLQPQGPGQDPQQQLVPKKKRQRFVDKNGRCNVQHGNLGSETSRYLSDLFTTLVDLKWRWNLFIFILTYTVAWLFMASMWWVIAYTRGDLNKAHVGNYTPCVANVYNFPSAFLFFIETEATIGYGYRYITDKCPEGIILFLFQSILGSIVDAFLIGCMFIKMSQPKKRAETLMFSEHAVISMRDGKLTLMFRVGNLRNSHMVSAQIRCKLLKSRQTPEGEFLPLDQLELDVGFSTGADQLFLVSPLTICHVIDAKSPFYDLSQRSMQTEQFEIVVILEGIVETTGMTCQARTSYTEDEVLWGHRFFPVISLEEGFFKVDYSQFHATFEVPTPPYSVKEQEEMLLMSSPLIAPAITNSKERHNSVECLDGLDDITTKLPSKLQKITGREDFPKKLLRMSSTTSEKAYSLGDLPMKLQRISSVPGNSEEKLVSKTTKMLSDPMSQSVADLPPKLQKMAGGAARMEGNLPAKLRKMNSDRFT
For `O=C(NCc1ccc2c(c1)OCO2)C1CCN(Cc2cnn(-c3ccccc3)c2-n2cccc2)CC1`, the manual score was -1 (active).
With `COc1ccc(NC(=O)Nc2ccccc2C(=O)N2CCCC2)cc1` the manual score was 1 (active).
`CC(C)n1c(NCc2c[nH]c3ccccc23)nc2ccccc21` was tested, and the manual score was -1 (active).
For `Cc1ccccc1C(=O)Nc1ccccc1C(=O)N/N=C\c1ccco1`, the manual score was 1 (active).
With `O=C(NN=c1c(=O)c2ccccc2c1=O)c1ccccc1` the manual score was 1 (active).
In the case of `CCCCNC(=S)NC(=O)c1ccc([N+](=O)[O-])cc1`, the manual score is reported as 1 (active).
`CC1CCC/C(=N\NC(=O)COc2ccc(Cl)cc2Cl)C1` (stereo unspecified) was tested, and the manual score was 1 (active).
`COc1ccc2cc(C(=O)NCC(=O)O)sc(=O)c2c1OC` gave a manual score of 0.
In the case of `Cc1ccc(-c2csc3nc[nH]c(=S)c23)cc1C`, the manual score is reported as 1 (active).
`O=C(NC(=S)N1CCN(c2ccc(Cl)cc2[N+](=O)[O-])CC1)c1cccs1` was tested, and the manual score was 1 (active).
In the case of `Cc1ccc(CSc2nc3ccncc3[nH]2)cc1`, the manual score is reported as 0.
Work on `CSc1nc(N2CCOCC2)c2c(c1C#N)CC(C)(C)OC2` yielded a manual score of -0.5.
In the case of `Cc1ccc2c(c1)N(CC(=O)N(Cc1ccccn1)Cc1ccco1)C(=O)C(C(C)C)O2` (stereo unspecified), the manual score is reported as -0.5.
In the case of `CCOC(=O)CC1=C(C(=O)OCC)C(c2cccs2)C(C#N)=C(N)O1` (stereo unspecified), the manual score is reported as 0.
In the case of `O=C(Nc1ccc(Cl)cc1)NC1CCCCC1Cc1ccco1` (stereo unspecified), the manual score is reported as 1 (active).
Compound `O=C(O)CCC(=O)NC1CCCCCCC1` has a manual score of 0.
For `CCCCOc1cccc(OCCCC)c1C(=O)Nc1cc(C)on1`, the manual score was -1 (active).
`O=C(C1CCCN1S(=O)(=O)c1cccc2cccnc12)N1CCc2ccccc21` (stereo unspecified) was tested, and the manual score was 0.
With `N=c1c2c(-c3ccccc3)c(-c3ccccc3)n(Cc3ccccc3)c2ncn1CCCO` the manual score was -1 (active).
`O=C1c2ccsc2SCCN1Cc1c(Cl)cccc1Cl` was tested, and the manual score was -1 (active).
`O=C(NC(=S)Nc1ccc2oc(-c3cccnc3)nc2c1)c1cccc(Cl)c1` gave a manual score of 0.
`CCCCn1c(-c2csc3c2CCCC3)n[nH]c1=S` gave a manual score of -0.5.
`CC(C)(C)C(=O)/C=c1\[nH]c(=O)/c(=C\c2ccc(F)cc2)s1` was tested, and the manual score was 0.
`Cc1cccc(NC(=O)COc2ccc(Br)cc2/C=N/O)c1` showed a manual score of 0.
Work on `O=C(COc1ccc(Cl)cc1Cl)NC(=S)N1CCCc2ccccc21` yielded a manual score of 0.
`CCCSc1nc2sc3c(c2c(=O)[nH]1)CCN(Cc1ccccc1)C3` was tested, and the manual score was 3.
`CCC(=O)c1ccc(N2CCN(C(=O)c3cc([N+](=O)[O-])ccc3N3CCN(C)CC3)CC2)c(F)c1` showed a manual score of 0.
`O=C(Nc1cc(Cl)ccc1Oc1ccccc1)c1ccccc1F` gave a manual score of 0.
In the case of `Cn1c(C(=O)OC(C(=O)NC2CCCCC2)c2ccncc2)cc2sccc21` (stereo unspecified), the manual score is reported as 0.
Compound `S=C(Nc1ccccc1)Nc1cc(Cl)ccc1Oc1ccccc1` has a manual score of 0.
For `COC(=O)c1ccccc1NC(=S)NC(=O)c1ccccc1`, the manual score was 1 (active).
